A word on the AC50: it is the concentration at which the activity in the assay is half-maximal.

Several values for one entry are separate records, joined by “and”; a condition that tells them apart may be missing. Equal entries are not always repeated. Records with an inconclusive call do not appear. A structure can be active in one record and inactive in another. Activity calls are given as the source filed them. The calls were made as follows, unless noted: active = hit-call score of the fitted dose curve at least 0.9, where 1 is the maximum; inconclusive = response in the unintended direction; inactive = score below 0.9.

Read-out in assay [1]: Thyroid Hormone Responsive (THRSP), THRSP (gene 7069)
The experiment in a line: LTEA_HepaRG_THRSP: Life Technologies and Expression Analysis (LTEA) Assay for Thyroid Hormone Responsive (THRSP) using HepaRG (AID 2283536; active = hit-call score of the fitted dose curve at least 0.9, where 1 is the maximum; inactive = score below 0.9). As to conditions: mRNA level, 48 h; actives raise or lower the signal. In outline:
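Differentiated human HepaRG cells were exposed in duplicate for 48 h in serum-free induction medium to eight concentrations (top 100 uM, half-log steps, 0.5% DMSO). Expression was quantified by TaqMan qRT-PCR, normalized to ACTB, GAPDH and POLR2A, with bidirectional fitting against DMSO.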

Read-out in assay [2]: Cellular tumor antigen p53 (Homo sapiens) (UniProt P04637)
The experiment in a line: LTEA_HepaRG_TP53: Life Technologies and Expression Analysis (LTEA) Assay for Tumor Protein P53 (TP53) using HepaRG (AID 2283537; active = hit-call score of the fitted dose curve at least 0.9, where 1 is the maximum; inactive = score below 0.9). To be noted: mRNA level, 48 h; actives raise or lower the signal. In outline:
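Differentiated HepaRG cells in serum-free induction medium exposed 48 h in duplicate to 8 half-log concentrations, top 100 uM, 0.5% DMSO. TP53 mRNA by TaqMan qRT-PCR (Fluidigm), normalized to ACTB, GAPDH, POLR2A; fitted bidirectionally versus DMSO.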

Read-out in assay [3]: UDP glucuronosyltransferase (UGT1A1), UGT1A1 (gene 54658)
The experiment in a line: LTEA_HepaRG_UGT1A1: Life Technologies and Expression Analysis (LTEA) Assay for UDP glucuronosyltransferase (UGT1A1) using HepaRG (AID 2283538; active = hit-call score of the fitted dose curve at least 0.9, where 1 is the maximum; inactive = score below 0.9). To be noted: mRNA level, 48 h; actives raise or lower the signal. In outline:
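HepaRG cells, 0.5% DMSO vehicle, 48 h exposure in serum-free induction medium to 8-point half-log series topping at 100 uM, in duplicate. UGT1A1 mRNA by Fluidigm qRT-PCR, normalized to ACTB/GAPDH/POLR2A; bidirectional fit versus DMSO.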

Read-out in assay [4]: X-box binding protein 1 (XBP1), XBP1 (gene 7494)
Nature of the assay: LTEA_HepaRG_XBP1: Life Technologies and Expression Analysis (LTEA) Assay for X-box binding protein 1 (XBP1) using HepaRG (AID 2283540; active = hit-call score of the fitted dose curve at least 0.9, where 1 is the maximum; inactive = score below 0.9). To be noted: mRNA level, 48 h; actives raise or lower the signal. In outline:
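Differentiated human HepaRG cells in serum-free induction medium were exposed in duplicate for 48 h to eight half-log concentrations up to 100 uM in 0.5% DMSO. XBP1 mRNA was quantified by qRT-PCR, normalised to ACTB, GAPDH and POLR2A, with bidirectional fitting against DMSO.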

A short description of assay [5]: LTEA_HepaRG_LDH_cytotoxicity: Cytotoxicity Assessment in the Life Technologies and Expression Analysis (LTEA) Assay (AID 2283563).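 As to AC50: LDH activity released into spent culture medium as a marker of cell death.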 In outline:
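Differentiated human HepaRG cells, plated 48 h beforehand, were switched to serum-free induction medium and exposed for 48 h to eight half-log concentrations (top 100 uM) in 0.5% DMSO. LDH was measured in spent medium; activity was fitted relative to DMSO vehicle.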

Assay [6] can be described thus: TOX21_p53_BLA_p2_viability: Viability Assessment in the Tox21 HCT-116 p53 Agonism Beta-lactamase Assay, Phase 2 (AID 2283591).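 Also: compound exposure lasted 16 h at 37 °C; actives lower the ATP signal meaning cytotoxicity.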 A digest of the protocol: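 HCT-116 p53-bla cells (4000/well) rested 5 h at 37C, then received compounds in DMSO (217-fold dilution) for 16 h at 37C, 5% CO2. After the CCF4 read, CellTiter-Glo was added; ATP luminescence was read after 30 min at room temperature.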

The target of assay [7] is Cellular tumor antigen p53 (Homo sapiens) (UniProt P04637). Nature of the assay: TOX21_p53_BLA_p2_ratio: Tox21 HCT-116 p53 Agonism Beta-lactamase Assay, Ratio, Phase 2 (AID 2283592). In outline:
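HCT116 cells carrying a p53-responsive beta-lactamase reporter were plated, incubated 5 h at 37C, then dosed with compounds in DMSO (217-fold dilution) for 16 h. CCF4-AM substrate was added for 2 h at room temperature; the 460/530 nm emission ratio gave gain-of-signal activity relative to DMSO.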

Assay [8] in a line: TOX21_p53_BLA_p3_viability: Viability Assessment in the Tox21 HCT-116 p53 Agonism Beta-lactamase Assay, Phase 3 (AID 2283593).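 Also: cells exposed to compound for 16 h before reading.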 In outline: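 HCT-116 cells (4000/well) rested 5 h at 37C, then got DMSO compounds by pin tool (217-fold dilution) for 16 h at 37C, 5% CO2. After the bla read, CellTiter-Glo was added and luminescence read at 30 min, room temperature.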
Assay [9] is described as follows: ATG_XTT_Cytotoxicity: Cytotoxicity Assessment in the Attagene TRANS-FACTORIAL HepG2 Assay (AID 2283584). A digest of the protocol:
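HepG2 human liver cells, transiently transfected with multiple GAL4-UAS reporter units, were dosed and read at 24 h by XTT as cell number. Loss of signal was fitted relative to DMSO negative control baseline.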

Cellular tumor antigen p53 (Homo sapiens), sequence (P04637 whole entry, looked up): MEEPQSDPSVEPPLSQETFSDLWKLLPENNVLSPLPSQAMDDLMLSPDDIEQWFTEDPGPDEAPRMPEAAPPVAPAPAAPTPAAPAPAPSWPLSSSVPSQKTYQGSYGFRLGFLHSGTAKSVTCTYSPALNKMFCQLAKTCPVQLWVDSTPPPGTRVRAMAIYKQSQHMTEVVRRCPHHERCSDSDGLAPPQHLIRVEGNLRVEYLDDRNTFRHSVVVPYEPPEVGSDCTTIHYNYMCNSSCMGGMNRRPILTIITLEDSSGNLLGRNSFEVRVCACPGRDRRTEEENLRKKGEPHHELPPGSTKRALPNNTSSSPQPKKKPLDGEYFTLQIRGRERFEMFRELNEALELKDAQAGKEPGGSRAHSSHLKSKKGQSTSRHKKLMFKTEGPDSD

With `Cc1cc2c(cc1C(F)(F)F)N(C(=O)Nc1ccc(Oc3cccnc3C)nc1)CC2`, the call in assay [1], in assay [4], in [6], in [7] and in [8] was inactive. Also, the values for the half-maximal activity concentration (AC50) in assay [2], in [3] and in assay [5] were 75 µM (active), 81.4 µM (active) and 70.5 µM (active), respectively.
As for `COc1ccc2cc(S(=O)(=O)N[C@H](CC(=O)N[C@H](Cc3ccc(CN4[C@H](C)CCC[C@@H]4C)cc3)C(=O)N(C)C(C)C)c3ccc4c(c3)OCO4)ccc2c1`, the compound was called inactive in assay [1] and in assay [4]. For the same compound, the AC50 is 24.1 µM (active) in assay [2]; 26 µM (active) in assay [3]; 20.7 µM (active) in assay [5]; 74.2 µM (active) in assay [6]; 84.8 µM (active) in [8].
On to `O=C(O)c1ccccc1C(=O)OCc1ccccc1`, for which the compound was called inactive in [1], in assay [2], in [4], in [9], in [6] and in [8]. Besides, the AC50 in assay [3] is 24.3 µM (active).
Consider `CCCCCCCC[Si](OCC)(OCC)OCC`, for which the call in assay [1], in assay [2], in [3], in [4], in assay [5] and in assay [9] was inactive. Moreover, the compound was called inactive in assay [6] and in assay [8].
Take `O=C(O)Cc1cc(I)c(Oc2ccc(O)c(I)c2)c(I)c1`: the AC50 in assay [1] is 81.7 µM (active); in [2], 79.6 µM (active); in assay [3], 95.7 µM (active); in [4], 75 µM (active); in assay [6], 2.06 µM (active) and 5.75 µM (active); in assay [8] it was 15.9 µM (active). Moreover, the compound was classed as inactive in [5], in assay [9] and in assay [8].
`CCOC(=O)O[C@H](C)OC(=O)c1ccc2c(c1)cc(C(=O)NC1CCN(C(C)C)CC1)n2Cc1cc(-c2ccc(Cl)s2)on1`: the AC50 in assay [1] is 16 µM (active); in [5], 79.2 µM (active); in assay [6], 16.1 µM (active); in assay [7], 27.9 µM (active); in assay [8], 55.8 µM (active). The compound was called inactive in [2], in assay [3] and in assay [4].
For the compound `CCCCCCCCCCCCO`, the compound was called inactive in [1], in assay [2], in assay [3], in [4], in assay [5] and in [6]. Also, the outcome in assay [7] and in assay [8] was inactive.
As for `Oc1ccccc1`, the result in assay [1], in assay [2], in assay [3], in assay [4], in assay [5] and in assay [6] was inactive. In addition, the outcome in assay [7] and in assay [8] was inactive.
Regarding `O=C1CCC(C2CCCCC2)CC1`, the compound was classed as inactive in assay [1], in [2], in assay [3], in assay [4], in assay [5] and in assay [9]. The result in [6] and in assay [8] was inactive.
In the case of `O=C(Nc1ccc(Cl)cc1)Nc1ccc(Cl)c(Cl)c1`, the result in [1], in [9], in assay [6] and in assay [8] was inactive. Further, the AC50 in assay [2] was 12.4 µM (active); in assay [3], 14.9 µM (active); in assay [4] it was 17.2 µM (active); in assay [5] it was 24.9 µM (active); in assay [7], 3.12 µM (active) and 5.23 µM (active) and 3.82 µM (active).
With `Cc1ccc2oc(CN(Cc3ccccc3)C(=O)Nc3c(F)cc(F)cc3F)c(-c3ccc(Cl)cc3)c2c1`, the compound was called inactive in [1], in assay [3], in assay [4], in assay [5], in [9] and in assay [6]. Besides, the outcome in assay [8] was inactive. Moreover, the AC50 in assay [2] was 44.2 µM (active).
Turning to `CO[C@H]1/C=C/O[C@@]2(C)Oc3c(C)c(O)c4c(O)c(c(/C=N/N5CCN(C)CC5)c(O)c4c3C2=O)NC(=O)/C(C)=C\C=C\[C@H](C)[C@H](O)[C@@H](C)[C@@H](O)[C@@H](C)[C@H](OC(C)=O)[C@@H]1C`, the results for the AC50 in assay [1] and in assay [3] were 12 µM (active) and 0.395 µM (active), respectively. The result in assay [2], in assay [4], in assay [5], in assay [9], in assay [6] and in [7] was inactive. For the same compound, the result in assay [8] was inactive.
Turning to `CC1=CC(=O)/C(=C(/C)O)C(=O)O1`, the outcome in assay [1], in [2], in assay [3], in [4], in assay [5] and in [8] was inactive.
As to `CN1C(=O)N(c2ccccc2Br)Cc2cnc(Nc3ccc4c(c3)OCC(CO)O4)nc21` (stereo not given), the compound was called inactive in [1], in assay [2], in [4], in assay [9] and in [8]. Also, the results for the AC50 in assay [3], in [5] and in assay [6] were 85.6 µM (active), 67.9 µM (active) and 70.4 µM (active), respectively.
Regarding `CC(C)(C)c1csc(-c2cc3cc(OCc4ccccc4CC(=O)O)ccc3o2)n1`, the call in assay [1], in assay [4] and in assay [9] was inactive. For the same compound, the AC50 in [2] was 82.4 µM (active); in [3], 85.5 µM (active); in assay [5], 76.6 µM (active); in assay [6] it was 25.5 µM (active); in [8], 46.1 µM (active).
Regarding `C[C@]12CC[C@@H]3c4ccc(O)cc4CC[C@H]3[C@@H]1CCC2=O`, the compound was classed as inactive in assay [1], in assay [4], in assay [5], in assay [9] and in assay [7]. Further, the AC50 in [3] is 5.13 µM (active).
For `Cc1oc2c(NC(=O)c3c(Cl)cccc3Cl)cccc2c1C(C)(C)O`, the AC50 in [1] is 86.8 µM (active); in [2], 82.1 µM (active); in [3] it was 50 µM (active); in [4], 11.3 µM (active). In addition, the call in assay [9], in assay [6] and in assay [8] was inactive.
Turning to `CCCCCCCCCC(=O)O`, the outcome in assay [1], in assay [2], in assay [3], in [4], in assay [5] and in [9] was inactive. Further, the call in assay [6], in assay [7] and in assay [8] was inactive.
With `OC12N=C(c3ccccc3)SC1Cc1cc(Cl)ccc12` (stereo not given), the half-maximal activity concentration (AC50) was 16.2 µM (active) in [1], 26 µM (active) in assay [2], 2.54 µM (active) in [3] and 3.94 µM (active) in assay [4]. Further, the result in assay [5] and in [6] was inactive.
As to `CCCCOC(=O)CC(CC(=O)OCCCC)(OC(C)=O)C(=O)OCCCC`, the result in assay [1], in [2], in assay [3], in assay [4], in assay [5] and in assay [9] was inactive. Besides, the compound was classed as inactive in assay [6] and in assay [7].

Source of the values: PubChem BioAssay (EPA / NIEHS).
